# Where “and” joins values, the source holds several entries; their conditions need not be identical. Identical values can stand only once. For some assays here: Measured potencies and affinities stand elsewhere. Calls of active or inactive are those of the source.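 Rule for the calls, unless noted: active = compounds whose cell count with miR-34 switched on is under 0.7 times the count with it off; inactive = the rest.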
# Key:
# [1] = blockers of polyQ-driven CASP3 activation – cell-based (AID 1583); conditions: polyglutamine-induced caspase-3 activation, cell assay; stronger effect = higher value;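 tested at 10 µM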
# [2] = yeast 75Q aggregation reduction – 75Q-TubU reporter (AID 1593); conditions: Yeast 75Q polyglutamine aggregation reporter
# [3] = restoration of touch response, mutant HTT neurons – whole organism, C. elegans mechanosensory neurons, N-terminal huntingtin (AID 1599); conditions: C. elegans polyQ-huntingtin mechanosensory neurons, stronger effect = higher value
# [4] = blockers of cytochrome c efflux from mitochondria – biochemical, purified mitochondria (AID 1603); conditions: stronger effect = lower value;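 note: mouse liver mitochondria challenged with calcium chloride; signal normalized to the plate average as 100%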
# [5] = polyglutamine aggregate formation blockers (AID 1604); conditions: polyglutamine-induced protein aggregation inhibition assay; stronger effect = higher value; tested at 2.5 µM
# [6] = glutamate transport activators, MN-1 cells, MN-1 cell line (AID 1612); conditions: MN-1 motor neuron cells, stronger effect = higher value;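 note: tested at 1 µM final; 0% = mean of DMSO vehicle wells on each plate; positive means more glutamate uptake than control and negative means less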
# [7] = GFP-Q80 aggregate reduction, neuronal-like cells, cell-based, NGF-treated PC12, GFPQ80 (AID 1614); conditions: PC12 NGF-treated GFP-polyQ80 inclusion reduction;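 note: lower means fewer inclusions and 0 means no inclusions at all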
# [8] = 75Q-TubH aggregate inhibition, S. cerevisiae, yeast (AID 1616); conditions: S. cerevisiae 75Q-TubH polyglutamine aggregation suppression; stronger effect = higher value
# [9] = P. berghei load reduction in hepatocytes – cell-based, HepG2, luciferase luminescence, HepG2 viability, primary screen (AID 624349; in the data active = parasite load remaining mostly below about 12%, no sharp cut-off; inactive = mostly above about 10%;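 note: 100% = mean of DMSO negative control wells on the same plate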); conditions: P. berghei liver stage in HepG2, luciferase luminescence, concentration not given here; parasite load remaining: stronger effect = lower value; viability: measured here: HepG2 viability without parasites
# [10] = target: 6-phosphogluconate dehydrogenase, decarboxylating (Homo sapiens) (UniProt P52209); experiment: inhibition of human phosphogluconate dehydrogenase – biochemical, recombinant enzyme, NADPH absorbance, primary screen (AID 1159550;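 active = at least 20% inhibition of 6-phosphogluconate dehydrogenase activity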); conditions: recombinant 6PGD, NADPH absorbance 341 nm; at 10 µM; stronger effect = higher value
# [11] = EMT-state selective cytotoxicity in co-culture – imaging, PC-3E GFP, TEM4-18 mCherry, primary screen (AID 1345086;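 active = compounds killing one labelled cell type while sparing the other, by normalised counts and ratio limits, not self-fluorescent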;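 for all read-outs here: cells exposed to compound for 72 h before imaging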;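 for red/green cell ratio (normalised): normalised mesenchymal count divided by normalised epithelial count so high means epithelial killing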); conditions: PC-3E GFP / TEM4-18 mCherry co-culture, imaging cell counts, at 1 µM; for red/green cell ratio (normalised): actives lie on both sides, counts scaled to control wells, 1 = unselective
# [12] = viability loss with induced miR-34 in A549 – imaging, A549 dox-inducible miR-34, nuclei and caspase counts, primary screen (AID 1347080); conditions: A549 miR-34 inducible, Hoechst nuclei count, 48 h
# [13] = MELAS cybrid and Rieske KO viability enhancers – cell-based, MELAS cybrids, Rieske KO mouse fibroblasts, CellTiter-Glo, primary screen (AID 1508586;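 active = mean z-score across replicates of 1.96 or higher in either the MELAS or the Rieske mutant cell line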;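 note: z relative to plate mean and SD of compound and empty wells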); conditions: low glucose
# [14] = target: NAD(+) hydrolase SARM1 (Homo sapiens) (UniProt Q6SZW1); experiment: blocking NAD cleavage by SARM1 SAM-TIR – cell lysate, NAD-Glo luminescence (AID 1508614;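 active = compound whose remaining NAD level is above about 45 nM, limit read from the data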;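 note: higher remaining NAD means stronger inhibition of SARM1 NADase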); conditions: SAM-TIR HEK293T lysate NADase, at 1 µM, stronger effect = higher value
# [15] = target: Mitogen-activated protein kinase 7 (Homo sapiens) (UniProt Q13164); experiment: Gal4-ERK5 driven luciferase induction – cell-based, HTS, primary screen (AID 1508626;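 active = luciferase signal above three times the same-plate solvent-only control wells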;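 note: luciferase driven by Gal4-ERK5 fusion binding five Gal4 sites before minimal TATA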); conditions: HeLa Gal4-ERK5 transactivation, 18 h, at 5 µM, stronger effect = higher value
# [16] = galactose survival enhancers in mitochondrial complex I cybrids – cell-based, galactose medium, ATP luminescence, primary screen (AID 1645843;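 active = z-score of at least 1.8 in each of two replicates, scored against plate mean and spread of sample wells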;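 note: positive z means more ATP and so rescue of galactose-driven cybrid death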); conditions: complex I mutant cybrid cells, 72 h, stronger effect = higher value
# [17] = compounds altering circadian rhythm period length – cell-based, LOPAC library, luminescence reporter (AID 2774; call rule not given here;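 note: values are relative to mean of DMSO wells on each plate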); conditions: circadian reporter cells, at 7 µM, actives lie on both sides
# [18] = system: Hepatitis C virus NS3 helicase; experiment: blockers of NS3h binding to ssDNA – biochemical, fluorescence polarization, LOPAC1280 library, primary screen (AID 687035; in the data active = inhibition above about 37%); conditions: Purified HCV NS3 helicase, Cy5-dT15 ssDNA binding fluorescence polarization; stronger effect = higher value; concentration not given here
# [19] = blockers of cellular phospholipid synthesis – cell-based, LOPAC library, screen 4, primary screen (AID 1347384; call rule not given here); conditions: animal cells, phospholipid biosynthesis inhibition screen; at 10 µM
# [20] = measured here: epithelial PC-3E GFP cell survival
# [21] = measured here: mesenchymal TEM4-18 mCherry cell survival
# [22] = stronger effect = lower value, cell number ratio, induced over uninduced
# [23] = measured here: relative caspase fold change +Dox/-Dox
# [24] = measured here: total cells with miR-34 induction, stronger effect = lower value
# [25] = measured here: total cells without miR-34 induction
# [26] = MELAS cybrid survival, CellTiter-Glo 48 h, stronger effect = higher value
# [27] = Rieske KO mouse fibroblast survival, CellTiter-Glo 72 h
# Sequence of 6-phosphogluconate dehydrogenase, decarboxylating (Homo sapiens) (P52209 whole entry, looked up): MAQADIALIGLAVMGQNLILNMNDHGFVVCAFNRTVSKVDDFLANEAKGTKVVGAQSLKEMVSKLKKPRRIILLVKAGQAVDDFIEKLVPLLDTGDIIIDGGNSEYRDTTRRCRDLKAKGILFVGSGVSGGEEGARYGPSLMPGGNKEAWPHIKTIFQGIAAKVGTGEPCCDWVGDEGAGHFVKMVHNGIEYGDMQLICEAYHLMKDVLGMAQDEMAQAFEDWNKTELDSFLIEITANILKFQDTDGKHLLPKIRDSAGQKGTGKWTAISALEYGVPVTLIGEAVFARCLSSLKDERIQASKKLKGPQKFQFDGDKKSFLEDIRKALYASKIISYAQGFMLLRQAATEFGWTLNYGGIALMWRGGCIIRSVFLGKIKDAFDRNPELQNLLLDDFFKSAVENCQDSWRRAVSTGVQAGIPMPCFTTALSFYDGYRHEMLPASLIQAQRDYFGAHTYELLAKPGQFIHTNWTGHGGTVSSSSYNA
# Sequence of Mitogen-activated protein kinase 7 (Homo sapiens) (Q13164 whole entry, looked up, the tested form may be a part): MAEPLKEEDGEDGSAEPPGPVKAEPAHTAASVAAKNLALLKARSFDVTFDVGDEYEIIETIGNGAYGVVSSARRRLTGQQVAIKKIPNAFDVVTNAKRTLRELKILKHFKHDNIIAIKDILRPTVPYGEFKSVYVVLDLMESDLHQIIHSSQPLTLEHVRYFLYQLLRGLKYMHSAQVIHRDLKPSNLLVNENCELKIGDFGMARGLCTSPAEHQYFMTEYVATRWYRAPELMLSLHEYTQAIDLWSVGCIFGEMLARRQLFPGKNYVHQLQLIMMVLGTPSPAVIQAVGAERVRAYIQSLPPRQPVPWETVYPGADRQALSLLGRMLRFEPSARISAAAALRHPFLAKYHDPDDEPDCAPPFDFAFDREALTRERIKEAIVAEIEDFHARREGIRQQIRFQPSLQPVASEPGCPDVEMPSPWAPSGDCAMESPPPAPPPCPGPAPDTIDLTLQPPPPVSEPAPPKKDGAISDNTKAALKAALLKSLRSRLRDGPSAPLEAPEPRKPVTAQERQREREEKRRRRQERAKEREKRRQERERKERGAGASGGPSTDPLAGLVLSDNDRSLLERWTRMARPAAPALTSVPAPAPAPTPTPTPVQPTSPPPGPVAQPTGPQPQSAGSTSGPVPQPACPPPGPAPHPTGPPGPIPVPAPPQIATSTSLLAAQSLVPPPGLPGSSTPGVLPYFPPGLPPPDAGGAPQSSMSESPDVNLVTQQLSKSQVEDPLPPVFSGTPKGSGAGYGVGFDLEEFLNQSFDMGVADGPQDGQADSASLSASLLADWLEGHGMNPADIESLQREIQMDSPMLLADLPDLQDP
# Sequence of NAD(+) hydrolase SARM1 (Homo sapiens) (Q6SZW1 whole entry, looked up, the tested form may be a part): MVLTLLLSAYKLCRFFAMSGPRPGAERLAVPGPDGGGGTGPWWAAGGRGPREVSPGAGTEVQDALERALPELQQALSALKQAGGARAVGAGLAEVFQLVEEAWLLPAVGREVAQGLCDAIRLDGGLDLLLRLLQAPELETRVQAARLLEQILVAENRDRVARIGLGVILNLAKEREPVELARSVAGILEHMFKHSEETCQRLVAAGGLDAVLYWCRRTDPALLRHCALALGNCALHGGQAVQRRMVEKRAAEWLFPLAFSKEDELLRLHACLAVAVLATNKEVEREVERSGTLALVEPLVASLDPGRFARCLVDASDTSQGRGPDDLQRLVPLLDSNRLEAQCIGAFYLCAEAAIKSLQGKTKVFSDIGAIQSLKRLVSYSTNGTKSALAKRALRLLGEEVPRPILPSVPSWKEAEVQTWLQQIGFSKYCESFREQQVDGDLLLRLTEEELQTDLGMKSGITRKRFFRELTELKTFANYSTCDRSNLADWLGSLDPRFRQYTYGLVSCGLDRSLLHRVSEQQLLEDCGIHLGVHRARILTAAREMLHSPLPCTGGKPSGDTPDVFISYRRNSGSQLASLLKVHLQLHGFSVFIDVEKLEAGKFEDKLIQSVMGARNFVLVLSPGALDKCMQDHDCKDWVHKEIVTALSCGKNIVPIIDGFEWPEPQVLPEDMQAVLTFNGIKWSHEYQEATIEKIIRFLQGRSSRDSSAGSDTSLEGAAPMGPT
structure (smiles),measurement,setting,value
CC(C(=O)O)c1ccc(N2Cc3ccccc3C2=O)cc1 (stereo not drawn),inhibition,[1],-2.1%
same,score,[2],0.89
same,rescue above control,[3],-4.46
same,cytochrome c release ratio,[4],1.17
same,inhibition of aggregation,[5],83.7%
same,glutamate uptake change,[6],-13.2%
same,inclusion score,[7],2.5
same,aggregation suppression score,[8],1.02
same,parasite load remaining,[9],132% (inactive) and 273% (inactive) and 101% (inactive)
same,viability,[9],95.7% and 78.1% and 95.5%
same,inhibition,[10],-13% (inactive)
same,red/green cell ratio (normalised),[11],1.39 (inactive)
same,normalised cell number,[11]; [20],0.94
same,normalised cell number,[11]; [21],1.31
same,fold change,[12]; [22],0.881 (inactive) and 0.915 (inactive)
same,fold change,[12]; [23],1.39 and 0.964
same,cell count,[12]; [24],9440 and 11300
same,cell count,[12]; [25],10700 and 12400
same,z-score,[13]; [26],0.44 (inactive)
same,z-score,[13]; [27],-0.221
same,remaining NAD,[14],10 nM (inactive)
same,luciferase signal,[15],68 AU (inactive)
CC1(C)S[C@@H]2[C@H](NC(=O)Cc3ccccc3)C(=O)N2[C@H]1C(=O)O,inhibition,[1],18.9%
same,score,[2],1.32
same,rescue above control,[3],-0.92
same,cytochrome c release ratio,[4],0.98
same,inhibition of aggregation,[5],16.8%
same,glutamate uptake change,[6],6.9%
same,inclusion score,[7],2
same,aggregation suppression score,[8],1.3
same,parasite load remaining,[9],73.8% (inactive) and 85.4% (inactive) and 69.6% (inactive)
same,viability,[9],70.9% and 69.6% and 97.7%
same,inhibition,[10],1.35% (inactive)
same,red/green cell ratio (normalised),[11],1.11 (inactive)
same,normalised cell number,[11]; [20],0.85
same,normalised cell number,[11]; [21],0.94
same,fold change,[12]; [22],0.959 (inactive) and 0.873 (inactive)
same,fold change,[12]; [23],0.53 and 0.733
same,cell count,[12]; [24],9610 and 11500
same,cell count,[12]; [25],10000 and 13200
same,z-score,[13]; [26],-1.02 (inactive)
same,z-score,[13]; [27],-0.0384
same,remaining NAD,[14],10 nM (inactive)
same,luciferase signal,[15],108 AU (inactive)
CC(=O)N1CCN(c2ccc(OCC3CO[C@](Cn4ccnc4)(c4ccc(Cl)cc4Cl)O3)cc2)CC1 (stereo partly drawn),inhibition,[1],-4.16%
same,score,[2],0.15
same,rescue above control,[3],0.92
same,cytochrome c release ratio,[4],1.8
same,inhibition of aggregation,[5],88.5%
same,glutamate uptake change,[6],-8.61%
same,aggregation suppression score,[8],0.126
same,parasite load remaining,[9],15.3% (inactive) and 4.75% (inactive)
same,viability,[9],65.5% and 60%
same,inhibition,[10],-8.94% (inactive)
same,red/green cell ratio (normalised),[11],0.9 (inactive)
same,normalised cell number,[11]; [20],0.95
same,normalised cell number,[11]; [21],0.85
same,fold change,[12]; [22],1 (inactive) and 1.02 (inactive) and 0.954 (inactive)
same,fold change,[12]; [23],2.72 and 0.263 and 1.79
same,cell count,[12]; [24],7410 and 7100 and 8230
same,cell count,[12]; [25],7380 and 6960 and 8630
same,z-score,[13]; [26],-0.501 (inactive)
same,z-score,[13]; [27],-0.0671
same,z-score,[16],-0.8 (inactive)
COc1cc(S(C)=O)ccc1-c1nc2ncccc2[nH]1 (stereo not drawn),inhibition,[1],23%
same,score,[2],1.52
same,rescue above control,[3],8.66
same,cytochrome c release ratio,[4],0.94
same,inhibition of aggregation,[5],3.24%
same,glutamate uptake change,[6],3.5%
same,inclusion score,[7],2
same,aggregation suppression score,[8],1.25
same,parasite load remaining,[9],107% (inactive)
same,viability,[9],101%
same,inhibition,[10],14% (inactive)
same,red/green cell ratio (normalised),[11],1.07 (inactive)
same,normalised cell number,[11]; [20],0.84
same,normalised cell number,[11]; [21],0.9
same,fold change,[12]; [22],0.851 (inactive)
same,fold change,[12]; [23],1.41
same,cell count,[12]; [24],7350
same,cell count,[12]; [25],8630
same,z-score,[13]; [26],-0.22 (inactive)
same,z-score,[13]; [27],0.17
same,luciferase signal,[15],48 AU (inactive)
NC1(C(=O)O)CC1,period change,[17],-0.01 h (inactive)
same,inhibition,[18],-2% (inactive)
same,inhibition,[10],-3.72% (inactive)
same,red/green cell ratio (normalised),[11],0.8 (inactive)
same,normalised cell number,[11]; [20],1.07
same,normalised cell number,[11]; [21],0.86
same,fold change,[12]; [22],0.945 (inactive)
same,fold change,[12]; [23],1.33
same,cell count,[12]; [24],9670
same,cell count,[12]; [25],10200
same,outcome,[19],inactive
same,luciferase signal,[15],60 AU (inactive)
same,z-score,[16],0.575 (inactive)
COC(=O)[C@H]1[C@H]2C[C@H]3c4[nH]c5ccccc5c4CCN3C[C@H]2CC[C@@H]1O,inhibition,[1],-11.7%
same,score,[2],2.01
same,rescue above control,[3],16.2
same,cytochrome c release ratio,[4],1.18
same,inhibition of aggregation,[5],75.9%
same,glutamate uptake change,[6],41.8%
same,inclusion score,[7],2
same,aggregation suppression score,[8],1.4
same,period change,[17],0.015 h (inactive)
same,parasite load remaining,[9],79.9% (inactive) and 65.8% (inactive)
same,viability,[9],101% and 78.6%
same,inhibition,[18],0% (inactive)
same,inhibition,[10],-0.247% (inactive)
same,red/green cell ratio (normalised),[11],1.04 (inactive)
same,normalised cell number,[11]; [20],0.93
same,normalised cell number,[11]; [21],0.97
same,fold change,[12]; [22],0.977 (inactive) and 0.857 (inactive)
same,fold change,[12]; [23],0.889 and 1.48
same,cell count,[12]; [24],10000 and 9150
same,cell count,[12]; [25],10300 and 10700
same,outcome,[19],inactive
same,z-score,[16],0.115 (inactive)
CN[C@H](CC(=O)O)C(=O)O,inhibition,[1],0.95%
same,score,[2],1.4
same,rescue above control,[3],-9
same,cytochrome c release ratio,[4],0.78
same,inhibition of aggregation,[5],80.3%
same,glutamate uptake change,[6],-1.67%
same,inclusion score,[7],2
same,aggregation suppression score,[8],1.66
same,period change,[17],-0.09 h (inactive)
same,parasite load remaining,[9],161% (inactive)
same,viability,[9],83.1%
same,inhibition,[18],-2% (inactive)
same,inhibition,[10],6.3% (inactive)
same,red/green cell ratio (normalised),[11],1.02 (inactive)
same,normalised cell number,[11]; [20],1.12
same,normalised cell number,[11]; [21],1.15
same,fold change,[12]; [22],1.06 (inactive)
same,fold change,[12]; [23],0.738
same,cell count,[12]; [24],10900
same,cell count,[12]; [25],10300
same,outcome,[19],inactive
same,luciferase signal,[15],56 AU (inactive)
same,z-score,[16],0.495 (inactive)
COc1ccc(-c2cc(=O)c3c(OC)c(OC)c(OC)c(OC)c3o2)cc1,inhibition,[10],-8.06% (inactive)
same,red/green cell ratio (normalised),[11],1.11 (inactive)
same,normalised cell number,[11]; [20],1.14
same,normalised cell number,[11]; [21],1.26
same,fold change,[12]; [22],0.921 (inactive)
same,fold change,[12]; [23],0.924
same,cell count,[12]; [24],6760
same,cell count,[12]; [25],7340
same,z-score,[13]; [26],-0.525 (inactive)
same,z-score,[13]; [27],0.0182
same,luciferase signal,[15],100 AU (inactive)
OCc1c[nH]c2ccccc12,inhibition,[10],14.9% (inactive)
same,red/green cell ratio (normalised),[11],0.93 (inactive)
same,normalised cell number,[11]; [20],0.91
same,normalised cell number,[11]; [21],0.84
same,fold change,[12]; [22],0.978 (inactive)
same,fold change,[12]; [23],0.867
same,cell count,[12]; [24],8210
same,cell count,[12]; [25],8390
same,z-score,[13]; [26],-0.392 (inactive)
same,z-score,[13]; [27],-0.0559
same,luciferase signal,[15],88 AU (inactive)
NCCSSCCN,inhibition,[1],34.8%
same,score,[2],1.31
same,rescue above control,[3],-5.12
same,cytochrome c release ratio,[4],1.22
same,inhibition of aggregation,[5],47.1%
same,glutamate uptake change,[6],15.5%
same,inclusion score,[7],2
same,aggregation suppression score,[8],1.2
same,period change,[17],-0.055 h (inactive)
same,parasite load remaining,[9],165% (inactive)
same,viability,[9],85.4%
same,inhibition,[18],-2% (inactive)
same,inhibition,[10],7.72% (inactive)
same,red/green cell ratio (normalised),[11],0.92 (inactive)
same,normalised cell number,[11]; [20],1.09
same,normalised cell number,[11]; [21],1.01
same,fold change,[12]; [22],1.02 (inactive)
same,fold change,[12]; [23],2.84
same,cell count,[12]; [24],10300
same,cell count,[12]; [25],10100
same,outcome,[19],inactive
same,luciferase signal,[15],76 AU (inactive)
same,z-score,[16],-0.04 (inactive)

# From PubChem BioAssay
